Laboratory results from PubChem BioAssay.
Activity calls are given as the source filed them.

Tests used:
[1] = binders of probe aFSTL3 on microarray, primary screen, stem cell growth factor project, biochemical, small-molecule microarray, fluorescence 635/667 (AID 1064); conditions: higher = more signal;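 note: measures binding of the biotinylated anti-FSTL3 antibody to printed compounds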
[2] = binders from COS7 lysate, DM2A8 probe, primary screen, torsin A project, cell lysate, small-molecule microarray, fluorescence 635/667 (AID 1065); conditions: higher = more signal, COS7 lysate expressing mutant human TOR1A
[3] = binders of probe aFGF2 on microarray, primary screen, stem cell growth factor project, biochemical, small-molecule microarray, fluorescence 635/667 (AID 1067); conditions: higher = more signal;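 note: measures binding of biotinylated aFGF2 protein to printed compounds on slides; z-score merges feature fluorescence and signal-to-noise across triplicate slides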
[4] = binders of probe aFGF10 on microarray, primary screen, stem cell growth factor project, biochemical, small-molecule microarray, fluorescence 635/667 (AID 1071); conditions: higher = more signal;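 note: score merges 667 nm spot intensity and signal to noise from triplicate slides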
[5] = target: Neurogenic locus notch homolog protein 2 (Homo sapiens) (UniProt Q04721); assay: Notch2 binders on small-molecule microarrays, primary screen, biochemical, small-molecule microarray, 635 nm fluorescence, stem cell growth factors (AID 1073); conditions: Notch2 binding, higher = more signal
Sequence of Neurogenic locus notch homolog protein 2 (Homo sapiens) (Q04721 whole entry, looked up, canonical isoform): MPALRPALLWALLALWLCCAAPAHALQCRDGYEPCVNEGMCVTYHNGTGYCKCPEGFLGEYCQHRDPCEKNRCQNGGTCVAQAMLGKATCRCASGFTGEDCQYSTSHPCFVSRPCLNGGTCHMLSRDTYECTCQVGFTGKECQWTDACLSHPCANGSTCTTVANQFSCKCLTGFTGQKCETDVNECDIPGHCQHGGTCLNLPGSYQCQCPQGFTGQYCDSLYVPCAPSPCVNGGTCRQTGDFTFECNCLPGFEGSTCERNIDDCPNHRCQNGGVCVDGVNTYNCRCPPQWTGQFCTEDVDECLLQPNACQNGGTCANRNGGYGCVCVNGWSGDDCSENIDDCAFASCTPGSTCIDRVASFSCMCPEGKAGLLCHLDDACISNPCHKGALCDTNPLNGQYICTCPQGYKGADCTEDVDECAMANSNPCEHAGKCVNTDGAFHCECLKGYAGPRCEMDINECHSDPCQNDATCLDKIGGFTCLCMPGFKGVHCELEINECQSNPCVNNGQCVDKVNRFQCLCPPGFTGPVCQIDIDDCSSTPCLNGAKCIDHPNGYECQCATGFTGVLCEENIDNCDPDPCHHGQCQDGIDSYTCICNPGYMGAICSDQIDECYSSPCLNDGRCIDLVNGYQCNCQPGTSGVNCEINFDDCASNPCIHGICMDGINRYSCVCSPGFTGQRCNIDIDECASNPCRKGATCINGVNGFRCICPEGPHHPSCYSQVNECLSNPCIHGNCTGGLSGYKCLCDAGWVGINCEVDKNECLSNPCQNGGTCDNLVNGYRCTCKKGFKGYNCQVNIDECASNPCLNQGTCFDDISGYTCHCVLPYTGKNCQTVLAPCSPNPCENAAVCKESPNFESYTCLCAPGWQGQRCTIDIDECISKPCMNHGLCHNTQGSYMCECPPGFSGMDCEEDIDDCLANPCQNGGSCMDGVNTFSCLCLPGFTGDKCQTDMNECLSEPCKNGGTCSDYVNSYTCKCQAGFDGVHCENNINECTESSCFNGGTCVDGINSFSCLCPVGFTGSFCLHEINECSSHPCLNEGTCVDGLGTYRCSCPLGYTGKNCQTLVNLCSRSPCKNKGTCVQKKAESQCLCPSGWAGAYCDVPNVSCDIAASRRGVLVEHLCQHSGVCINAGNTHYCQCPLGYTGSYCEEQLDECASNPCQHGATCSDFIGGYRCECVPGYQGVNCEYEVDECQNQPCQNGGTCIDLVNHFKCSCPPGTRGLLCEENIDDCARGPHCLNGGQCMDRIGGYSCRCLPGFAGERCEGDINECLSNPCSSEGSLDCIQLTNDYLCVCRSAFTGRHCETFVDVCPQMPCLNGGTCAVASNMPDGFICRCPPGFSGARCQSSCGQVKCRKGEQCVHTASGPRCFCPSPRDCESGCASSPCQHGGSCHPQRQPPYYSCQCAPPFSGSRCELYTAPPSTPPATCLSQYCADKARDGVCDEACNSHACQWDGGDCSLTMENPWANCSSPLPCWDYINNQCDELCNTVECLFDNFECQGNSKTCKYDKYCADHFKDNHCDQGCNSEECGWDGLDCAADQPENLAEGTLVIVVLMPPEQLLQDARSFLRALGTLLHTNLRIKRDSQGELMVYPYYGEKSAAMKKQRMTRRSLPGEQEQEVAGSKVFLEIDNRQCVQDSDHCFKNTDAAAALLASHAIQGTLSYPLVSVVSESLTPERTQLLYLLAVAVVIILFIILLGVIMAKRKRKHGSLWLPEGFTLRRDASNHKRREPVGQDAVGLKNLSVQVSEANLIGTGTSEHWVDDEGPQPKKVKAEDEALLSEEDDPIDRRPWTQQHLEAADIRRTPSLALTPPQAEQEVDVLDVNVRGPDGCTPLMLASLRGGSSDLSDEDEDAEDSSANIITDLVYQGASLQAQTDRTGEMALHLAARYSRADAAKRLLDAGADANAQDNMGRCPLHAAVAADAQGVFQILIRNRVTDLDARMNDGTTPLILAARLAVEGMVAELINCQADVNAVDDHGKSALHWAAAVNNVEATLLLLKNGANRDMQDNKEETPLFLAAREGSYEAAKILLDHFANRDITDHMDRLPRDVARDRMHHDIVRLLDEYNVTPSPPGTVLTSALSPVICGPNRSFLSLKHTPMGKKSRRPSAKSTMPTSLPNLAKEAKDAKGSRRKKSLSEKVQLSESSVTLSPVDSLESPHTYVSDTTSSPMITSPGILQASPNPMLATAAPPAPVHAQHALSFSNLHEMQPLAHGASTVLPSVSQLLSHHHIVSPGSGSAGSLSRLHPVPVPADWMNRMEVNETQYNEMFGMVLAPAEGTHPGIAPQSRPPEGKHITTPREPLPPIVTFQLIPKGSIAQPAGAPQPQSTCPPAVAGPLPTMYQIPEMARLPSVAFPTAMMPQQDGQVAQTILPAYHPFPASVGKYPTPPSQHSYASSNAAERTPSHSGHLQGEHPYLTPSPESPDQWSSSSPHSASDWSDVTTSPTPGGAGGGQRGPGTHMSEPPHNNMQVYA

[6] = target: Pro-neuregulin-1, membrane-bound isoform (Homo sapiens) (UniProt Q02297); assay: NRG1 binders on small-molecule microarrays, primary screen, psychiatric disease protein project, biochemical, small-molecule microarray, fluorescence 635/667 (AID 1075); conditions: NRG1 binding, 635 nm fluorescence, higher = more signal;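 note: score combines 667 nm spot fluorescence with signal to noise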
[7] = system: Neuregulin-1 EGF-like domain; assay: binders of neuregulin-1 EGF-like domain, primary screen, biochemical, small-molecule microarray, 635 nm fluorescence (AID 1081); conditions: small-molecule microarray binding, higher = more signal;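 note: binding of the protein to compounds printed on small-molecule microarray slides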
[8] = FRG1 promoter luciferase signal modulators, primary screen, FRG1 inhibition for FSHD, cell-based, C2C12 myotubes, firefly/Renilla luciferase, luminescence (AID 1084); conditions: higher = more signal, called active from +8 up or from −8 down
[9] = binders of probe aFST on microarray, primary screen, stem cell growth factor project, biochemical, small-molecule microarray, fluorescence 635/667 (AID 1086); conditions: higher = more signal;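 note: score merges 667 nm fluorescence with signal-to-noise of each printed compound spot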
[10] = binders of probe aHhip on microarray, primary screen, stem cell growth factor project, biochemical, small-molecule microarray, fluorescence 635/667 (AID 1087); conditions: higher = more signal;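 note: score merges spot fluorescence at 667nm with spot signal to noise ratio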
[11] = system: PRMT1 (protein arginine N-methyltransferase 1); assay: PRMT1 binders on small-molecule microarrays, primary screen, biochemical, small-molecule microarray, 635 nm fluorescence (AID 1088); conditions: small-molecule microarray binding, higher = more signal;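 note: binding of Prmt1 protein to compounds spotted on small-molecule microarray slides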
[12] = yeast growth modulation, basal conditions, primary screen, YJM789 clinical isolate, OD600, 24 h (AID 1089);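 note: growth of clinical yeast isolate S. cerevisiae YJM 789 seeded 1000 cells per well; test concentration not given here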; conditions: S. cerevisiae YJM789 growth, higher = more signal, called active from +8 up or from −8 down
[13] = fission yeast growth modulation, primary screen, strain 972, OD600, 24 h, no modulator (AID 1090);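 note: basal condition with compound alone and no growth modifier present; test concentration not given here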; conditions: S. pombe 972 growth, higher = more signal, called active from +8 up or from −8 down
[14] = S. cerevisiae growth modulation with rapamycin, primary screen, strain BY4716, OD600, 96 h (AID 1091); conditions: higher = more signal, called active from +8 up or from −8 down; note: test concentration not given here
[15] = target: Torsin-1A-interacting protein 2 (Homo sapiens) (UniProt Q8NFQ8); assay: LULL1 binders on small-molecule microarray, primary screen, cell lysate, human LULL1 lysate, 635/667 nm fluorescence (AID 1092); conditions: hLULL1 lysate binding, 635 nm fluorescence, higher = more signal;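 note: probe is lysate of COS7 cells overexpressing human LULL1; score merges per-feature 667 nm fluorescence with signal-to-noise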
[16] = E. coli growth modulation, two-sided OD650, primary screen, E. coli filamentation project, strain DRC41, 24 h (AID 1093); conditions: OD650, 24 h, higher = more signal, called active from +8 up or from −8 down;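 note: MC1000 strain lacking acrAB efflux and sulA so SOS filamentation is blocked; test concentration not given here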
[17] = small-molecule microarray binders of probe aLefty2, primary screen, biochemical, biotinylated probe, 635/667 nm fluorescence (AID 1094); conditions: higher = more signal;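 note: score merges spot fluorescence near 667 nm with spot signal-to-noise ratio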
[18] = system: Noggin (protein binding on small-molecule microarray); assay: Noggin binders on small-molecule microarray, primary screen, biochemical, 635/667 nm fluorescence (AID 1095); conditions: 635 nm fluorescence, higher = more signal;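 note: score merges 667 nm feature fluorescence with signal to noise over triplicate slides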
[19] = target: Neurogenic locus notch homolog protein 3 (Homo sapiens) (UniProt Q9UM47); assay: NOTCH3 binders on small-molecule microarray, primary screen, biochemical, 635/667 nm fluorescence (AID 1096); conditions: NOTCH3 binding, 635 nm fluorescence, higher = more signal
Sequence of Neurogenic locus notch homolog protein 3 (Homo sapiens) (Q9UM47 whole entry, looked up): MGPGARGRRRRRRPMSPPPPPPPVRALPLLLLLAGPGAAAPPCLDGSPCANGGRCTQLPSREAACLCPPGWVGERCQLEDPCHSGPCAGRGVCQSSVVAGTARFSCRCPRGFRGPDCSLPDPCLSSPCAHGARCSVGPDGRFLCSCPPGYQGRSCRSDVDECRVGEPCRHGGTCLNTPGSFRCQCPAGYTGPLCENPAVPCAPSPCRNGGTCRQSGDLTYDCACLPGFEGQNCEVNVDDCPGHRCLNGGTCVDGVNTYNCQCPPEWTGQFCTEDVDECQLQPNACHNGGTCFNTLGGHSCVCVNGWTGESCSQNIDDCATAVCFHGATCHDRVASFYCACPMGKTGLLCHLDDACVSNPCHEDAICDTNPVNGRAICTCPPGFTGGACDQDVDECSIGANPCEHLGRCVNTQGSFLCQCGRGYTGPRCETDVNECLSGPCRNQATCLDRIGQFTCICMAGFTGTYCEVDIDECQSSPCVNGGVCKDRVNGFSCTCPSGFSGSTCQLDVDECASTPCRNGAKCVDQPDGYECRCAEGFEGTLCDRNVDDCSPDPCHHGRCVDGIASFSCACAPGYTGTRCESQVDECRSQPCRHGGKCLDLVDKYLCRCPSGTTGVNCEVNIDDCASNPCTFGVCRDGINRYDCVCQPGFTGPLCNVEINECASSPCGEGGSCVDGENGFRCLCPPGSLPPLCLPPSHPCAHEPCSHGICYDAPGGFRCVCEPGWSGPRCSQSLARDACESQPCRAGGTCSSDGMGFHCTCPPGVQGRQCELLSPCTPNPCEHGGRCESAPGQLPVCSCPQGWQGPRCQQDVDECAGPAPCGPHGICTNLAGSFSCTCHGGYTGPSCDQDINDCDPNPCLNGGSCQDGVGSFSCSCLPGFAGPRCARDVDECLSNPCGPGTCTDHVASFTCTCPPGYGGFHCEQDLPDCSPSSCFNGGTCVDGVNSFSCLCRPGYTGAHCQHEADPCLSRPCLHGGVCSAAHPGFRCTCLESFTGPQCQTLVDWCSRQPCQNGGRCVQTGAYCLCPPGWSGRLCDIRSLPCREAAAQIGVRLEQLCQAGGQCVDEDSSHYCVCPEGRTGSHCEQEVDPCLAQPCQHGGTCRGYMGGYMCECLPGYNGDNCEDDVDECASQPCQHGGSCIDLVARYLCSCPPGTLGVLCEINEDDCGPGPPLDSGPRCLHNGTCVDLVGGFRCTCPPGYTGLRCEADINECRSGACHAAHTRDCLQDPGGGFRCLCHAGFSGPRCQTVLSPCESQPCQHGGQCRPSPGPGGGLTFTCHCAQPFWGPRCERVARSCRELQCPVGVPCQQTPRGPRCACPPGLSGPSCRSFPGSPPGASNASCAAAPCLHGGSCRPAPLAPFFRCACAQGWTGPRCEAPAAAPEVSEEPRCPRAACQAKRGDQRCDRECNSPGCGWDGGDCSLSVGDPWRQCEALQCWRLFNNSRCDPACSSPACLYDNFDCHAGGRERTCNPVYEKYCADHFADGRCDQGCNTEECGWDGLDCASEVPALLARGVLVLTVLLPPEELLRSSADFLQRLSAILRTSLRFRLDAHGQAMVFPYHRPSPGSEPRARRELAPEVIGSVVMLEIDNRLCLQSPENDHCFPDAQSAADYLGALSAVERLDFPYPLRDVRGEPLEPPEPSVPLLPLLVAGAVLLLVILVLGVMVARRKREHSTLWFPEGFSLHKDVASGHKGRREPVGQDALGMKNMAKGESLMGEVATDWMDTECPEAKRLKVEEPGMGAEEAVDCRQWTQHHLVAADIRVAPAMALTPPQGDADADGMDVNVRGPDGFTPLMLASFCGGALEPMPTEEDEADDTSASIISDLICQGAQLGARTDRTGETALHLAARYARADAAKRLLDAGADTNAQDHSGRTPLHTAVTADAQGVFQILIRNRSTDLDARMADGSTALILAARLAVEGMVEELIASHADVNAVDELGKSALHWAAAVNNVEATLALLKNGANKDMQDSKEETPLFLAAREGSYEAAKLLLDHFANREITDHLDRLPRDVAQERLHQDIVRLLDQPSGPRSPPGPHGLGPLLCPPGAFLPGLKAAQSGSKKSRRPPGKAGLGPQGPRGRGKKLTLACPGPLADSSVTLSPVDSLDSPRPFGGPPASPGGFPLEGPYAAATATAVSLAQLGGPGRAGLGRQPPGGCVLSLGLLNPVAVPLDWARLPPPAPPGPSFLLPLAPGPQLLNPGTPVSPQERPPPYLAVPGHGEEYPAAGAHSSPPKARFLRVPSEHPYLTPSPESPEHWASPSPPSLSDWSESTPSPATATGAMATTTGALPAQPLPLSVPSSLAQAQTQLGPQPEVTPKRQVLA

[20] = small-molecule microarray binders of probe aEGFR, primary screen, biochemical, biotinylated probe, 635/667 nm fluorescence (AID 1097); conditions: higher = more signal;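 note: probe is a biotinylated anti-EGFR antibody binding compounds printed on slides; score combines fluorescence near 667 nm and signal to noise of each spot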

## CCOC(=O)C1=CC[C@@H](c2ccccc2F)N(S(=O)(=O)c2ccc(C)cc2)[C@H]1c1ccccc1
[1]
  composite z-score: -0.419
[2]
  composite z-score: -0.0956
[3]
  composite z-score: -0.0253
[4]
  composite z-score: 0.765
[5]
  composite z-score: 1.46
[6]
  composite z-score: 0.65
[7]
  composite z-score: 0.677
[8]
  z-score: -3.46 (inactive)
[9]
  composite z-score: 0.789
[10]
  composite z-score: -0.11
[11]
  composite z-score: 1.12
[12]
  z-score: -0.0047 (inactive)
[13]
  z-score: 1.29 (inactive)
[14]
  z-score: 0.151 (inactive)
[15]
  composite z-score: 2.72
[16]
  z-score: -0.818 (inactive)
[17]
  composite z-score: -0.0551
[18]
  composite z-score: 0.63
[19]
  composite z-score: 0.812
[20]
  composite z-score: -0.101

## CCCCN1CC=CC23O[C@@H]4/C=C\CCC(C)OC(=O)C4[C@H]2C(=O)N(CCCO)[C@@H]3C1=O (stereo not given in full)
[1]
  composite z-score: 0.35
[2]
  composite z-score: -0.913
[3]
  composite z-score: -0.195
[4]
  composite z-score: -0.317
[5]
  composite z-score: -0.962
[6]
  composite z-score: 1.93
[7]
  composite z-score: 1.1
[8]
  z-score: -0.313 (inactive)
[9]
  composite z-score: -0.663
[10]
  composite z-score: -0.306
[11]
  composite z-score: -0.298
[12]
  z-score: 0.757 (inactive)
[13]
  z-score: 0.772 (inactive)
[14]
  z-score: 0.528 (inactive)
[15]
  composite z-score: 0.879
[16]
  z-score: 0.755 (inactive)
[17]
  composite z-score: -0.186
[18]
  composite z-score: -0.908
[19]
  composite z-score: -0.166
[20]
  composite z-score: -0.217

## CCCCCN1CC=CC23O[C@@H]4C=CCCOC(=O)C4[C@H]2C(=O)N(CCCCCCO)[C@@H]3C1=O (stereo not given in full)
[1]
  composite z-score: 0.0199
[2]
  composite z-score: -0.336
[3]
  composite z-score: -0.169
[4]
  composite z-score: 0.0401
[5]
  composite z-score: -0.812
[6]
  composite z-score: 1.98
[7]
  composite z-score: 0.99
[8]
  z-score: -0.457 (inactive)
[9]
  composite z-score: -0.658
[10]
  composite z-score: -0.0994
[11]
  composite z-score: 0.812
[12]
  z-score: -0.0966 (inactive)
[13]
  z-score: -0.0045 (inactive)
[14]
  z-score: -0.0168 (inactive)
[15]
  composite z-score: 3.49
[16]
  z-score: 0.313 (inactive)
[17]
  composite z-score: -0.423
[18]
  composite z-score: -0.362
[19]
  composite z-score: -0.135
[20]
  composite z-score: -0.282

## C=CC[C@H](OC(=O)Nc1ccc(SC)cc1)c1ccc(O)c2ccccc12
[1]
  composite z-score: 0.0792
[2]
  composite z-score: 0.104
[3]
  composite z-score: 0.0536
[4]
  composite z-score: 0.254
[5]
  composite z-score: 1.3
[6]
  composite z-score: 1.75
[7]
  composite z-score: 1.33
[8]
  z-score: 7.23 (inactive)
[9]
  composite z-score: 0.385
[10]
  composite z-score: 0.176
[11]
  composite z-score: 1.54
[12]
  z-score: -23.9 (active)
[13]
  z-score: -19.8 (active)
[14]
  z-score: -1.38 (inactive)
[15]
  composite z-score: 2.8
[16]
  z-score: 1.42 (inactive)
[17]
  composite z-score: -0.112
[18]
  composite z-score: 1.1
[19]
  composite z-score: 1.1
[20]
  composite z-score: -0.128

## O=C(NCc1ccc(F)cc1)[C@H]1C[C@H]2C(=O)NCC(=O)N2[C@H]1c1ccc(O)cc1
[1]
  composite z-score: 0.505
[2]
  composite z-score: 0.6
[3]
  composite z-score: -0.0224
[4]
  composite z-score: -0.162
[5]
  composite z-score: -0.336
[6]
  composite z-score: 0.964
[7]
  composite z-score: 1.3
[8]
  z-score: -0.428 (inactive)
[9]
  composite z-score: 0.101
[10]
  composite z-score: 0.12
[11]
  composite z-score: 1.55
[12]
  z-score: 1.29 (inactive)
[13]
  z-score: 1.01 (inactive)
[14]
  z-score: 1.56 (inactive)
[15]
  composite z-score: 1.22
[16]
  z-score: 0.816 (inactive)
[17]
  composite z-score: 0.372
[18]
  composite z-score: 1.35
[19]
  composite z-score: 0.0831
[20]
  composite z-score: -0.334

## COc1cc2c(cc1O)C(c1cccs1)N(Cc1cc3c(cc1Br)OCO3)CC2 (stereo not given)
[1]
  composite z-score: -0.0508
[2]
  composite z-score: 0.58
[3]
  composite z-score: 0.0797
[4]
  composite z-score: 1.3
[5]
  composite z-score: 1.56
[6]
  composite z-score: 2.08
[7]
  composite z-score: 1.45
[8]
  z-score: 0.364 (inactive)
[9]
  composite z-score: 1.23
[10]
  composite z-score: 0.0881
[11]
  composite z-score: 1.53
[12]
  z-score: -0.592 (inactive)
[13]
  z-score: -4.96 (inactive)
[14]
  z-score: -0.859 (inactive)
[15]
  composite z-score: 3.45
[16]
  z-score: -1.45 (inactive)
[17]
  composite z-score: 0.183
[18]
  composite z-score: 0.289
[19]
  composite z-score: 1.07
[20]
  composite z-score: 0.0778
